In PubChem BioAssay (NCI) one finds growth data, which are given here for 38 compounds.

Where “and” joins values, the source holds several entries; their conditions need not be identical. Equal values may be shown once. Compounds without any hit were thinned out: in the full panel of roughly 83,000, 20% have a hit.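 Cells were grown in 96-well plates and exposed to the test compound at a single concentration for 48 hours; results are reported as percent growth, with values below 10 considered active.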 Calls of active or inactive are those of the source.

For the first assay, the system named is HCT-15 colon. The assay can be described thus: NCI-60 one-dose screen, 48 h (100 = growth as untreated, 0 = no growth, -100 = all killed). The following applies: 10 µM unless noted.
As to `Oc1cccnc1CN1CCOCC1`, the growth was 105% (inactive) and 104% (inactive).

For the compound `COc1cc2c(cc1O)C(=O)CCCC2`, the growth was 95.3% (inactive).

Regarding `S=c1nn[nH]n1C1CCCCC1`, the growth is 115% (inactive).

In the case of `Cc1ccc(NC(=S)N/C=C(\c2ccccc2)S(=O)Cc2ccccc2)c(C)c1` (stereo unspecified), the growth was 103% (inactive).

`O=C(O)/C=C/C=C/c1ccccc1`: the growth is 102% (inactive) and 108% (inactive).

On to `CC(C)(C(=O)c1cccnc1)c1cccnc1`, for which the growth was 104% (inactive) and 105% (inactive).

For `CCCCCCC(C)CC1=C(O)c2ccccc2C(=O)C1=O` (stereo unspecified), the growth was 28.4% (inactive).

Consider `S=c1ccc2ccccc2[nH]1`, for which the growth was 102% (inactive) and 113% (inactive).

Turning to `O=C1C2=C(Nc3cc(Cl)ccc3N2)OC1c1c[nH]c2ccc(COc3ccccc3)cc12` (stereo unspecified), the growth was 82% (inactive).

Take `Oc1ccc(O)c(-c2ccccc2)c1`: the growth is 22.8% (inactive).

Turning to `O=C1C=CC[C@H](/C=C/c2ccccc2)O1`, the growth is 33.4% (inactive) and -52.8% (active).

For `COC(=O)c1nc(=S)[nH]c(C(=O)OC)c1C(=O)c1ccccc1`, the growth is 103% (inactive).

As to `COc1ccc(COC=O)cc1`, the growth was 107% (inactive).

In the case of `OCCCc1ccccc1`, the growth is 100% (inactive).

As to `O=c1[nH]c(=O)c2[nH]c(=O)[nH]c2[nH]1`, the growth was 99% (inactive).

With `O=[N+]([O-])c1cccc(N=Cc2ccccc2)c1`, the growth was 105% (inactive).

On to `O=C(NC(=O)c1ccc(F)c(Cl)c1)NC1CC1`, for which the growth was 86.5% (inactive) and 74.6% (inactive).

Turning to `COCCCNC1=C(C#N)C(=O)NC(c2cccs2)S1` (stereo unspecified), the growth was 98.2% (inactive).

Regarding `CN(C)c1ccc(C(=N)c2ccc(N(C)C)cc2)cc1`, the growth was 23.5% (inactive) and 20.9% (inactive).

For `Cc1cccc(Cl)c1N`, the growth is 109% (inactive).

On to `ON=C(C1CCCCC1)C1CCCCC1`, for which the growth is 106% (inactive).

Take `CNc1ccc(Cl)cc1S(=O)(=O)c1ccccc1[N+](=O)[O-]`: the growth is 105% (inactive) and 91.3% (inactive).

Regarding `Cc1c(O)nc(N)[nH]c1=O`, the growth is 106% (inactive).

Consider `Cc1cc(Cl)nc(Nc2ccccc2)n1`, for which the growth is 97.4% (inactive).

In the case of `CCCC(=O)OCC(COC(=O)CCC)OC(=O)CCC`, the growth was 106% (inactive).

Turning to `COc1ccc2oc3cc(NCCN(C)C)ccc3c(=O)c2c1`, the growth is 90.6% (inactive) and 67% (inactive).

For the compound `N#Cc1c(N)nc2c(c(-c3ccc(Cl)cc3)nn2-c2ccccc2)c1C#N`, the growth is 98.6% [100 µM] (inactive).

As to `Cc1c(Cl)cc(Cl)c(N)c1Cl`, the growth was 104% (inactive).

On to `CCOC(=O)c1csc(N)n1`, for which the growth was 101% (inactive) and 100% (inactive).

Regarding `O=c1[nH]c(=O)n(C2OC(CO)C(O)C2O)cc1I` (stereo unspecified), the growth is 114% (inactive) and 107% (inactive).

As to `Cc1cc(NC(=O)NC(=O)c2ccccc2N(C)C)ccc1Oc1ncc(Br)cn1`, the growth is -31% (active) and 31% (inactive).

Take `C(=N\OCCc1ccccc1)/c1ccccn1`: the growth was 95% (inactive) and 104% (inactive).

Turning to `O=c1[nH]nnc2cc(Cl)ccc12`, the growth was 93.9% (inactive) and 104% (inactive).

Consider `CC(CN(C)C)CN1c2ccccc2Sc2ccccc21` (stereo unspecified), for which the growth was 84.8% (inactive) and 89.2% (inactive) and 84.7% (inactive).

Take `CCOP(C)(=O)/C(Cc1ccc(OC)c(OC)c1)=N\O` (stereo unspecified): the growth was 104% (inactive).

As to `O=C(O)COc1ccccc1F`, the growth was 113% (inactive).

With `CC(=O)Nc1ccc(OC(C)=O)cc1`, the growth was 13.5% (inactive) and 102% (inactive).

For the compound `CC(C)(C)OC(=O)NCCc1ccc(N)cc1`, the growth is 111% (inactive).

A further assay deals with HT29 colon. Described as above. Conditions: 10 µM unless noted.
Regarding `Oc1cccnc1CN1CCOCC1`, the growth was 97.7% (inactive) and 106% (inactive).

On to `COc1cc2c(cc1O)C(=O)CCCC2`, for which the growth was 97.2% (inactive).

As to `S=c1nn[nH]n1C1CCCCC1`, the growth was 116% (inactive).

On to `Cc1ccc(NC(=S)N/C=C(\c2ccccc2)S(=O)Cc2ccccc2)c(C)c1` (stereo unspecified), for which the growth is 108% (inactive).

For `O=C(O)/C=C/C=C/c1ccccc1`, the growth was 100% (inactive) and 103% (inactive).

Turning to `CC(C)(C(=O)c1cccnc1)c1cccnc1`, the growth is 104% (inactive) and 119% (inactive).

For the compound `CCCCCCC(C)CC1=C(O)c2ccccc2C(=O)C1=O` (stereo unspecified), the growth is 66.6% (inactive).

As for `S=c1ccc2ccccc2[nH]1`, the growth was 96% (inactive) and 100% (inactive).

For the compound `O=C1C2=C(Nc3cc(Cl)ccc3N2)OC1c1c[nH]c2ccc(COc3ccccc3)cc12` (stereo unspecified), the growth is 86.4% (inactive).

As to `Oc1ccc(O)c(-c2ccccc2)c1`, the growth is 102% (inactive).

In the case of `O=C1C=CC[C@H](/C=C/c2ccccc2)O1`, the growth is 29.8% (inactive) and 28.4% (inactive).

As for `COC(=O)c1nc(=S)[nH]c(C(=O)OC)c1C(=O)c1ccccc1`, the growth is 109% (inactive).

`COc1ccc(COC=O)cc1`: the growth is 104% (inactive).

Turning to `OCCCc1ccccc1`, the growth is 94.9% (inactive).

For the compound `O=c1[nH]c(=O)c2[nH]c(=O)[nH]c2[nH]1`, the growth was 105% (inactive).

Consider `O=[N+]([O-])c1cccc(N=Cc2ccccc2)c1`, for which the growth is 101% (inactive).

On to `O=C(NC(=O)c1ccc(F)c(Cl)c1)NC1CC1`, for which the growth was 96.4% (inactive) and 94.5% (inactive).

Turning to `COCCCNC1=C(C#N)C(=O)NC(c2cccs2)S1` (stereo unspecified), the growth is 99.9% (inactive).

`CN(C)c1ccc(C(=N)c2ccc(N(C)C)cc2)cc1`: the growth is 2.09% (active) and 4.13% (active).

In the case of `Cc1cccc(Cl)c1N`, the growth was 109% (inactive).

Consider `ON=C(C1CCCCC1)C1CCCCC1`, for which the growth is 103% (inactive).

With `CNc1ccc(Cl)cc1S(=O)(=O)c1ccccc1[N+](=O)[O-]`, the growth is 101% (inactive) and 106% (inactive).

In the case of `Cc1c(O)nc(N)[nH]c1=O`, the growth was 106% (inactive).

`Cc1cc(Cl)nc(Nc2ccccc2)n1`: the growth was 104% (inactive).

Regarding `CCCC(=O)OCC(COC(=O)CCC)OC(=O)CCC`, the growth is 102% (inactive).

With `COc1ccc2oc3cc(NCCN(C)C)ccc3c(=O)c2c1`, the growth was 69.8% (inactive) and 53% (inactive).

In the case of `N#Cc1c(N)nc2c(c(-c3ccc(Cl)cc3)nn2-c2ccccc2)c1C#N`, the growth was 106% [100 µM] (inactive).

Turning to `Cc1c(Cl)cc(Cl)c(N)c1Cl`, the growth is 108% (inactive).

Turning to `CCOC(=O)c1csc(N)n1`, the growth is 103% (inactive) and 96.8% (inactive).

Regarding `O=c1[nH]c(=O)n(C2OC(CO)C(O)C2O)cc1I` (stereo unspecified), the growth is 96.9% (inactive).

In the case of `Cc1cc(NC(=O)NC(=O)c2ccccc2N(C)C)ccc1Oc1ncc(Br)cn1`, the growth was -15.9% (active) and 17% (inactive).

`C(=N\OCCc1ccccc1)/c1ccccn1`: the growth is 112% (inactive) and 97.7% (inactive).

Regarding `O=c1[nH]nnc2cc(Cl)ccc12`, the growth is 109% (inactive) and 129% (inactive).

Regarding `CC(CN(C)C)CN1c2ccccc2Sc2ccccc21` (stereo unspecified), the growth was 56.1% (inactive) and 71.1% (inactive) and 67.4% (inactive).

For `CCOP(C)(=O)/C(Cc1ccc(OC)c(OC)c1)=N\O` (stereo unspecified), the growth was 106% (inactive).

Turning to `O=C(O)COc1ccccc1F`, the growth is 113% (inactive).

For `CC(=O)Nc1ccc(OC(C)=O)cc1`, the growth is -0.769% (active) and 105% (inactive).

In the case of `CC(C)(C)OC(=O)NCCc1ccc(N)cc1`, the growth was 95.6% (inactive).
